Experimental findings from PubChem BioAssay (NCI) are described below.

Some test systems named below: HCT-15 colon; HT29 colon; SNB-75 CNS; SNB-19 CNS; U251 CNS; PC-3 prostate; SK-MEL-5 melanoma; UACC-62 melanoma; LOX IMVI melanoma; SK-MEL-28 melanoma; SK-MEL-2 melanoma; SN12C renal; TK-10 renal; ACHN renal; CAKI-1 renal; CCRF-CEM leukemia; MOLT-4 leukemia; UO-31 renal; A498 renal; EKVX NSCLC.
Common to all, as to test: NCI-60 one-dose screen, 48 h (100 = growth as untreated, 0 = no growth, -100 = all killed)
Settings in all cases: 10 µM unless noted

The structures appear in SMILES notation. About 83,000 compounds went through this panel and 20% of them were active in at least one assay; those are over-represented in the sample as a whole.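 48-hour exposure, single concentration, 96-well plates; percent growth endpoint where 0 means no net growth. Active: below 10.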 A number with no mark means an inactive call. Activity calls are given as the source filed them.

Consider `Cc1cc(N/C=c2\sc3ncnn3c2=O)no1`, for which the growth in the assay on HCT-15 colon was 94.6%; in the assay with HT29 colon it was 102%; in the assay on SNB-75 CNS, 91.3%; in the assay with SNB-19 CNS it was 95.2%; in the assay on U251 CNS, 105%; with PC-3 prostate, 97.7%. Moreover, the growth in the assay with SK-MEL-5 melanoma is 99.2%; with UACC-62 melanoma, 94%; with LOX IMVI melanoma, 97.3%; with SK-MEL-28 melanoma, 104%; in the assay with SK-MEL-2 melanoma it was 101%; in the assay on SN12C renal it was 95.5%. Further, the growth was 109% in the assay with TK-10 renal; 106% in the assay with ACHN renal; 101% with CAKI-1 renal; 123% in the assay with CCRF-CEM leukemia; 104% with MOLT-4 leukemia.

Consider `N#Cc1ccc(NC(=O)c2ccc3cccnc3c2O)cc1`, for which the growth in the assay on HCT-15 colon is 31.4%; with HT29 colon, 30.7%; with SNB-75 CNS, 43.8%; with SNB-19 CNS, 23.6%; with U251 CNS, 14.6%; in the assay with PC-3 prostate, 45.9%. Moreover, the growth with SK-MEL-5 melanoma is 14.4%; in the assay on UACC-62 melanoma, 9.43% (active); in the assay with LOX IMVI melanoma it was 21.9%; with SK-MEL-28 melanoma, 34.5%; with SK-MEL-2 melanoma, 41.3%; with SN12C renal, 33.7%. Also, the growth in the assay on TK-10 renal is 34%; in the assay with ACHN renal, 14.7%; with CAKI-1 renal, -12.5% (active); in the assay on CCRF-CEM leukemia it was 23.8%; with MOLT-4 leukemia it was 12.7%.

Consider `COc1ccc(Cn2cc(COc3cc(/C=C/C(=O)c4cc(OC)c(OC)c(OC)c4)ccc3OC)nn2)cc1`, for which the growth is 38.5% with HCT-15 colon; 13% in the assay on HT29 colon; 59.8% in the assay with SNB-75 CNS; 82.6% with SNB-19 CNS; 44.6% in the assay with U251 CNS; 44.5% with PC-3 prostate. The growth with SK-MEL-5 melanoma is 80.2%; in the assay on UACC-62 melanoma, 70.1%; in the assay on LOX IMVI melanoma, 36.4%; in the assay on SK-MEL-28 melanoma, 84.6%; with SK-MEL-2 melanoma, 87.1%; with SN12C renal, 51%. Besides, the growth is 37.8% with UO-31 renal; 64.6% in the assay with ACHN renal; 17.5% in the assay with CAKI-1 renal; 81.4% in the assay on A498 renal; 82.3% in the assay with MOLT-4 leukemia.

`CCOC(=O)CC/C(C)=N\Nc1ccc([N+](=O)[O-])cc1`: the growth with HCT-15 colon was 35.8%; in the assay on HT29 colon it was 52.9%; in the assay on SNB-75 CNS it was 93%; in the assay with SNB-19 CNS it was 95.5%; with U251 CNS, 69.1%; in the assay on SK-MEL-5 melanoma, 54.3%. Also, the growth in the assay with UACC-62 melanoma is 23.5%; in the assay on LOX IMVI melanoma it was 17.1%; with SK-MEL-28 melanoma, 99.9%; in the assay with SK-MEL-2 melanoma, 58.8%; in the assay with EKVX NSCLC, 51.9%; in the assay on SN12C renal, 77.6%. Also, the growth with UO-31 renal was 30.3%; in the assay with TK-10 renal, 58.2%; in the assay on ACHN renal it was 36.8%; in the assay with CAKI-1 renal it was 40.6%; with A498 renal, 85.1%; in the assay on CCRF-CEM leukemia, 41.7%. In addition, in the assay on MOLT-4 leukemia, the growth is 35.4%.

For `COc1ccc(/C=C/c2nc(N3CCOCC3)c3cc(F)c(F)cc3n2)cc1OC`, the growth with HCT-15 colon is 36.3%; with HT29 colon it was 42.4%; with SNB-75 CNS, 54.8%; in the assay with SNB-19 CNS, 45.3%; in the assay on U251 CNS, 41.5%; in the assay with PC-3 prostate, 8.26% (active). Also, the growth in the assay with SK-MEL-5 melanoma is -18.1% (active); in the assay on UACC-62 melanoma, 41.1%; in the assay on LOX IMVI melanoma, 36.4%; with SK-MEL-28 melanoma, 52.4%; with SK-MEL-2 melanoma, 43.3%; with SN12C renal, 33.4%. The growth in the assay with TK-10 renal was 28.8%; in the assay with ACHN renal it was 33.1%; in the assay with CAKI-1 renal, 28.1%; in the assay on A498 renal it was 45.5%; in the assay on CCRF-CEM leukemia, 35.8%; in the assay with MOLT-4 leukemia, 6.52% (active).

As to `COc1cccc(C2CC(=O)Nc3c2c(C)nn3-c2nc3ccccc3[nH]2)c1OC` (configuration not stated), the growth is 59.4% in the assay on HCT-15 colon; 86.6% in the assay on HT29 colon; 74.8% in the assay on SNB-75 CNS; 87.1% in the assay on SNB-19 CNS; 63.6% in the assay on U251 CNS; 62.8% with PC-3 prostate. In addition, the growth is 60.1% in the assay on SK-MEL-5 melanoma; 51.3% in the assay with UACC-62 melanoma; 54.2% with LOX IMVI melanoma; 79.5% with SK-MEL-28 melanoma; 72.7% in the assay on SK-MEL-2 melanoma; 75.5% in the assay with SN12C renal. For the same molecule, the growth with UO-31 renal was 73.1%; with ACHN renal it was 56.5%; in the assay with CAKI-1 renal it was 80.6%; with A498 renal it was -5.31% (active); with CCRF-CEM leukemia it was 8.46% (active); in the assay with MOLT-4 leukemia it was -31% (active).

For `CC(=O)Nc1ccc(S(=O)(=O)NC(CCC(=O)Nc2ccc(Cl)cc2)C(=O)O)cc1` (configuration not stated), the growth is 98.9% in the assay with HCT-15 colon; 106% in the assay on HT29 colon; 69.2% in the assay with SNB-75 CNS; 100% in the assay with SNB-19 CNS; 90.6% with U251 CNS; 97.5% with PC-3 prostate. Moreover, the growth in the assay with SK-MEL-5 melanoma is 97.7%; in the assay with UACC-62 melanoma, 67.5%; with LOX IMVI melanoma, 81.1%; in the assay on SK-MEL-28 melanoma, 94.4%; in the assay with SK-MEL-2 melanoma, 107%; in the assay on SN12C renal it was 102%. The growth with TK-10 renal is 95.8%; in the assay with ACHN renal, 75.7%; in the assay with CAKI-1 renal, 83%; with A498 renal, 58.3%; in the assay on CCRF-CEM leukemia, 88%; with MOLT-4 leukemia it was 110%.

`COc1ccc(C2CC(=O)Nc3c2c(C)nn3-c2nc3ccccc3[nH]2)cc1OC` (configuration not stated): the growth in the assay with HCT-15 colon was 85.9%; in the assay with HT29 colon, 95.3%; with SNB-75 CNS, 50.9%; in the assay with SNB-19 CNS it was 84.9%; in the assay on U251 CNS it was 84.4%; with PC-3 prostate, 75.4%. Besides, the growth with SK-MEL-5 melanoma is 71.2%; with UACC-62 melanoma, 68.8%; in the assay with LOX IMVI melanoma, 44.2%; in the assay with SK-MEL-28 melanoma it was 88.1%; in the assay with SK-MEL-2 melanoma, 77.8%; with SN12C renal, 89.9%. The growth was 52.4% in the assay on UO-31 renal; 85.2% in the assay with ACHN renal; 72.8% in the assay on CAKI-1 renal; 3.48% (active) in the assay with A498 renal; 5.82% (active) in the assay with CCRF-CEM leukemia; -31.5% (active) in the assay with MOLT-4 leukemia.
